# Only some compounds are listed: those with a hit (about 10% of all), similar ones and a draw of the others.
# hNpr1 antagonist: Natriuretic polypeptide receptor (hNpr1) antagonism - Primary qHTS; Atrial natriuretic peptide receptor 1 (Homo sapiens), P16066; hit rate 1.6% among 76,000; HEK293 hNpr1 GloSensor cGMP, ANP-stimulated luminescence; Potency, µM (series often up to 46.3 µM), for inactives: top-dose activity change, negative = inhibition, usual class: inhibitors; calls by dose curve; further: nearly all actives have a fitted effect of over 60% in size
# Target sequence (P16066 whole entry, looked up): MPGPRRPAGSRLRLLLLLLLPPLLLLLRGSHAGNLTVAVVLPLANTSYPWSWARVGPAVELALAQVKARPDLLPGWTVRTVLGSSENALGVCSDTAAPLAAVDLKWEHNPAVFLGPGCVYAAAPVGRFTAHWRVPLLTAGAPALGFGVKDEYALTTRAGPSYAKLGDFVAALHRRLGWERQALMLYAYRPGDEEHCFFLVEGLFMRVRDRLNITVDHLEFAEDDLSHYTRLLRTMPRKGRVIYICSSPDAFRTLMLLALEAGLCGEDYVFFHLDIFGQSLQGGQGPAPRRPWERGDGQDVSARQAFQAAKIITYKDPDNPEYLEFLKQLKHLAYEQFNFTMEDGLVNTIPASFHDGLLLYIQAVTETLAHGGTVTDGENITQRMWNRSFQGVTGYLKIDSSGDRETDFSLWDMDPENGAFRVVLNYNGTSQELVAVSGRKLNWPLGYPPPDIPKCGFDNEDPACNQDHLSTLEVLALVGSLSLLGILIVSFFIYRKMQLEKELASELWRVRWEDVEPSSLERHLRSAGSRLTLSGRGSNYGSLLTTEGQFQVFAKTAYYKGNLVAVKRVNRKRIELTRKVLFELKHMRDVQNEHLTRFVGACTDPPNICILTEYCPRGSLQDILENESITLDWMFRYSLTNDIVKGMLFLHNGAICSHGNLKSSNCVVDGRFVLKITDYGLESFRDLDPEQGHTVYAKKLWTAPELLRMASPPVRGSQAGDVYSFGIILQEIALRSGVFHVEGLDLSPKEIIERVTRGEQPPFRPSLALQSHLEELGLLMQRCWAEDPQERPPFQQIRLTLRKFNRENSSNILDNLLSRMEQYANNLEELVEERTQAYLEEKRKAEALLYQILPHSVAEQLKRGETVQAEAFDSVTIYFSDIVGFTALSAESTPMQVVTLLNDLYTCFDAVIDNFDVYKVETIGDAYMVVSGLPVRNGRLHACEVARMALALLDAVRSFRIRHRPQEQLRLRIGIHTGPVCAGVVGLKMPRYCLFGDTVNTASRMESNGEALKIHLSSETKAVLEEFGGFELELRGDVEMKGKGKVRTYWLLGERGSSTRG
#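 HEK293 cells stably expressing human Npr1 and cGMP GloSensor pGS-40F, loaded 2 h with 2% GloSensor reagent, given compound 30 min at room temperature. Luminescence read before and 20 min after 0.1 nM hNppA.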
# FLuc inh: Firefly luciferase inhibition profiling of diverse chemical library using quantitative high-throughput screening | Luciferin 4-monooxygenase (Photinus pyralis), P08659 | purified P. pyralis luciferase, luminescence, biochemical | Potency, µM (series often up to 115 µM), actives largely listed as inhibitors | hit rate 2.5% among 76,000 | AID 1347043, 2019; further: nearly all actives have a fitted effect of over 65% in size
#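 Purified P. pyralis luciferase (10nM final) in 50mM Tris acetate pH 7.5, 10mM Mg acetate, 0.01% Tween-20, 0.05% BSA with 10uM D-luciferin and 10uM ATP. Compounds titrated qHTS. Luminescence imaged on CCD.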
# HEK cytotox: Cytotoxic Profiling in HEK 293 Cell Line of Diverse Libraries Using Quantitative High-Throughput Screening | hit rate 6.6% among 94,000 | HEK 293 viability, ATP luminescence (CellTiter-Glo), 48-72 h | AID 1345083, 2018 | Potency, µM (top dose mostly 115 µM), inactives show at the top dose activity change, negative = cytotoxicity, actives largely listed as inhibitors; further: nearly all actives have a fitted effect of over 60% in size
#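 250 HEK 293 cells/well; compound by pintool; incubated 48 or 72 hr at 37 degree Celsius; CellTiter-Glo added, 10 min RT, luminescence imaged.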
# NIH3T3 tox: Cytotoxic Profiling in NIH 3T3 Cell Line of Diverse Libraries Using Quantitative High-Throughput Screening. NIH 3T3 viability, CellTiter-Glo ATP luminescence, 48-72 h. Potency, µM (series often up to 96.7 µM), for the others: at the top dose activity change, negative = cytotoxicity, usual class: inhibitors. hit rate 4.3% among 94,000. AID 1345082, 2018; further: nearly all actives have a fitted effect of over 55% in size
#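 NIH 3T3 cells at 400 cells/well received 23 nL of compound by pintool and were incubated 48 or 72 h at 37 °C. Viability was read as ATP-coupled CellTiter-Glo luminescence.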
# GPT2 inhibitor: Primary qHTS assay for inhibitors of Glutamate pyruvate transaminase 2 (GPT2); Alanine aminotransferase 2 (Homo sapiens), Q8TD30; Recombinant GPT2, coupled pyruvate oxidase/HRP Amplex Red fluorescence; Potency, µM (highest dose often 57.7 µM), for the others: top-dose activity change, negative = inhibition, most hits filed as inhibitors; hit rate 0.25% among 100,000; AID 1671188, 2021; further: nearly all actives have a fitted effect of over 60% in size
#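 Fluorescence read-out: pyruvate from GPT2 turnover coupled to pyruvate oxidase, HRP and Amplex Red (0.2mM ThPP, 0.2U/mL PO and HRP, 50uM Amplex final). Substrates 250uM a-KG, 2mM L-alanine; enzyme 10ng/uL; 30 min RT.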
# Numbers without * were called inactive; i = inactive; ? = inconclusive; nt = no result given; ! = a repeat was not active; [ ] = another dose, or the depositor's remark. Unless noted, the call rests on the fitted dose curve; in most records, active means well fitted curve in the direction sought with a large enough effect; inconclusive means small, poorly fitted or top-dose-only effect, or another doubt; inactive means no such curve, though single readings can be large; an effect the other way counts as inactive or inconclusive. On the % scale 0 is the no-effect control and ±100 the full control effect; potency means the concentration at half of the fitted maximal effect.
SMILES,hNpr1 antagonist,FLuc inh,HEK cytotox,NIH3T3 tox,GPT2 inhibitor
O=C(c1ccc(Cl)nc1)N1CCC(C(=O)N2CCC(c3ccccc3)CC2)CC1,nt,nt,?,?,i
Cc1nn2c(c1-c1cccnc1N1CCOCC1)N(CCC(C)C)CCC2,-25.0%[70.6 µM],i,39.8µM*,?,-19.9%[88.5 µM]
CN(C)c1ccc(-c2nnc([C@H]3CCN(Cc4ccccn4)C3)o2)cc1,2.3%[70.6 µM],?,?,-28.3%[174 µM],-7.1%[88.5 µM]
COc1cccc(-c2ccc(C(=O)N3CCC(NC(=O)Nc4ccc(Cl)cc4)CC3)cc2)c1,nt,nt,10µM*,28.2µM*,i
COc1ccc(CCC(=O)Nc2nc3ccc(Cl)cc3s2)cc1OC,nt,nt,nt,nt,i
CC1(C(=O)NCCCn2ccnc2)CCc2cnc(NCc3ccccc3)nc21 (centres undefined),4.1%[70.6 µM],i,-21.5%[172 µM],31.6µM*,i
Cc1ccc(C)c(-c2cc3c(=O)n(CCNC(=O)Cc4cccs4)ccn3n2)c1,-11.8%,i,?,?,i
N#CCNC(=O)[C@@H]1CCCN1c1ccnc2ccnn12,nt,nt,-3.6%[172 µM],2.9%[138 µM],nt
N#Cc1cccc(CN2Cc3[nH]cnc3C[C@H]2c2nc(-c3ccc(OC(F)(F)F)cc3)no2)c1,-26.7%,?,?,?,-14.6%
COc1cccc(-c2ccc(C(=O)N3CCC(NC(=O)c4ccccc4)CC3)cc2)c1,nt,nt,44.7µM*,?,i
O=C(COc1ccc(Cl)cc1)N1CCN(c2cc(-c3cccs3)[nH]n2)CC1,-17.1%,i,?,22.4µM*,i
COc1ccc(-c2ccc3ncc(Nc4ccccc4C)n3n2)cn1,-1.2%[70.6 µM],i,?,89.1µM*,i
O=C(c1ccc2c(c1)OCO2)N1CCC2(C1)C(=O)N(c1ccccc1)c1ccccc12 (centres undefined),nt,nt,?,-28.6%,i
CC1(C(=O)NCc2ccc(F)cc2)CCCc2cnc(Nc3cccnc3)nc21 (centres undefined),-9.3%[70.6 µM],i,-16.0%[172 µM],?,1.4%[88.5 µM]
O=C(NC1CCN(C(=O)c2ccc(-c3cncnc3)cc2)CC1)c1ccc(C(F)(F)F)cc1,nt,nt,?,?,i
Cc1cc(F)ccc1-c1cccc(COc2cnc3c(ccn3CC(=O)O)c2)c1,-1.0%[70.6 µM],i,?,-10.2%[138 µM],0.1%[88.5 µM]
COc1cc(OC)cc(-c2onc(C)c2C(=O)NCCC(c2ccccc2)c2ccccc2)c1,-3.3%,i,39.8µM*,?,-0.9%
Cc1nc(-c2ccccc2)n(CC(=O)Nc2ccc(Cl)cc2)c(=O)c1CCO,-17.6%,i,?,-29.2%,i
O=c1c2c(n(Cc3cccnc3)n1CCc1ccccc1)CN(CC1CCOC1)CC2 (centres undefined),2.1%[70.6 µM],i,-13.6%[172 µM],44.7µM*,i
Cc1ccc(CNC(=O)c2ccc3c(c2)CN(Cc2cccc(F)c2F)CCO3)cc1,-2.9%,i,79.4µM*,?,i
CCCCCC(=O)N[C@H]1C[C@@H](Cc2cc(COC(=O)CCCCC)on2)C1(C)C,-1.7%[70.6 µM],i,?,-22.8%[174 µM],1.4%[88.5 µM]
O=C(c1ccc(Cl)nc1)N1CCC2(C1)C(=O)N(CCc1ccccc1)c1ccccc12 (centres undefined),6.0%,i,?,?,-2.4%
CCOc1ccc(NC(=O)Cn2c(-c3cccc(Cl)c3)nc(C)c(CCO)c2=O)cc1,-11.0%,i,?,31.6µM*,4.6%
COc1cc(OC)cc(C(=O)N2CCCC(c3noc(COc4ccccc4)n3)C2)c1 (centres undefined),0.0%,i,?,?,i
CC(=O)NC1(C)CCCN(Cc2cccc(Nc3cccc(C#N)c3)c2)C1 (centres undefined),?,i,?,?,-0.6%[88.5 µM]
SMILES,hNpr1 antagonist,FLuc inh,HEK cytotox,NIH3T3 tox,GPT2 inhibitor
Cc1ccc(CNC(=O)c2ccc3c(c2)CN(Cc2ccncc2F)CCO3)cc1,?,i,?,?,-8.1%
CCn1cc(-c2ccc(Cl)cc2)cc1C(=O)N1CCN(C(C)C)CC1,-8.9%,i,?,39.8µM*,-6.9%
COc1ccc(C(=O)N2CCC3(CC2)C(OC)CN3c2cccc(F)c2)cn1 (centres undefined),-1.2%,i,-20.9%,-18.5%,i
Cc1noc(-c2ccco2)c1C(=O)NCCC(c1ccccc1)c1ccccc1,-13.9%,i,39.8µM*,?,2.2%
C=CCn1cc2c3c(cccc31)[C@H](CC(C)C)N[C@H](C(=O)N1CCOCC1)C2,-4.2%[70.6 µM],?,100µM*,?,?
C=CCN1CCc2ccccc2N(CC(O)COc2ccc(OC)cc2)CCC1=O (centres undefined),nt,nt,-21.2%[57.5 µM],?,4.6%[27.3 µM]
CC(C)=CCCC1(C)Oc2cc3c(c4c2C2C(O4)C(C)(O)CCC21)CN(C(CCC(=O)O)C(=O)O)C3=O (centres undefined),nt,nt,nt,nt,-8.0%[27.3 µM]
O=C1COc2ccc(-c3cn[nH]c3)nc2CN1Cc1ccc(C(F)(F)F)cc1,-15.8%[70.6 µM],i,?,10µM*,0.2%[88.5 µM]
c1ccc2c(c1)CC(n1ccnc1-c1cc3n(n1)CCCNC3)C2,-15.7%,i,79.4µM*,?,-8.2%
Cc1cccc(C(=O)Nc2cccc(-c3ccc(N4CCN(C)CC4)nn3)c2)c1,-14.8%,31.6µM*,?,39.8µM*,?
O=S(=O)(c1ccccc1)N1CCN(c2cc(C3CC(O)C3)ncn2)CC1 (centres undefined),-20.8%,i,39.8µM*!,?,-10.9%
Cc1ccc(CN2CCCCCCNC(=O)[C@@H]3C[C@@H](C(=O)N4CCN(c5ccccn5)CC4)C[C@@H]32)o1,-12.1%,i,?,-28.0%,-9.4%
O=C1CCN(Cc2ccncc2)CCCC(c2nc(-c3cccnc3)no2)CCN1 (centres undefined),1.6%,i,i,-1.8%,i
C=CCNC(=O)c1coc(COc2ccc3c(c2)C(c2cccc(C)c2)N(C(=O)C2CC2)CC3)n1 (centres undefined),-15.2%,i,35.5µM*,?,1.6%

# Screening results from PubChem BioAssay.
